Laboratory results reported in ChEMBL document CHEMBL3988442, “University of Dundee, Small-Polar-MMV Screening Library” (2021).
The whole screen tested about 48,000 compounds, of which about 13,000 (27%) showed an effect of 50% or more. Some of the results follow.

Test system: Wolbachia pipientis
Experiment: Anti-Wolbachia Cell-Based Screen
Assay type: functional
Design: scale not given: in the data most compounds retested in dose-response had high values
Conditions: 5 µM

Compound	Percent Effect [%]
c1cc(-c2c[nH]c([C@@H]3COCCN3Cc3ncc[nH]3)n2)ccn1	-5.75
COc1cccc(CN2CCCCCC2c2sccc2C)c1O (stereo unspecified)	115
COc1ccc(C)c2c1N(C(=O)c1cnc(C)s1)CCC2	46.61
CCN(Cc1ccoc1)C(=O)NC1CCN(CC2CCCC2)CC1	-1.692
O=C1CC2(CCN(Cc3cccs3)C2)CN1c1cccc(F)c1 (stereo unspecified)	17.5
Cc1nccn1CCCC(=O)N1CCC2(CCC(=O)N(C(C)C)C2)CC1	98.73
CC(=O)Nc1cccc(C(=O)N2CCc3c(nc(N(C)C)[nH]c3=O)C2)c1	-4.662
Cc1sc2nc(C(F)(F)F)nc(N3CCC(NS(C)(=O)=O)CC3)c2c1C	11.4
CC(C)(C)OC(=O)NCC1CCCCN1Cc1ccncc1 (stereo unspecified)	-3.492
CNC(=O)c1ccc(OC2CCN(S(C)(=O)=O)CC2)c(Cl)c1	-16.21
COCC(=O)N[C@H](C(=O)NC(C)c1cccc(C)c1C)C(C)C (stereo partly specified)	4.041
COC(=O)c1cccc(C(=O)N2CCN(c3ccccc3F)CC2)n1	5.907
CCCc1cc(NCCC2CCCOC2)n2nccc2n1 (stereo unspecified)	-37.65
Cc1oc(C(=O)O)cc1S(=O)(=O)Nc1ccc(Br)cc1Cl	96.02
Cc1nc(C)n(CC2CCCCN2CC(=O)NC2CCOCC2)n1 (stereo unspecified)	-3.575
COC(=O)N1CCCC(NC(=O)NCc2cccc(C)n2)C1 (stereo unspecified)	-5.43
Cc1nc2cc(C3CCN(Cc4ccccc4F)C3)nn2c(O)c1C (stereo unspecified)	92.44
CCCS(=O)(=O)NCCc1ncc(C)s1	113.4
CC(=O)c1cnc(NCCN2CCCC2)nc1C	107.9
Cc1ccc(C)c(OC2CCN(C(=O)CNc3ccccc3Cl)CC2)c1	209.6
N#Cc1cc(Br)ccc1NC1CCN(CC(N)=O)CC1	-6.071
O=C(c1cccnc1)N1C[C@@H]2CC[C@H](C1)N(Cc1cc(F)ccc1F)C2	-19.69

Compound	Percent Effect [%]
CCn1cc(CN2CCCN(C(=O)C3(C)CCOCC3)CC2)cn1	8.44
CCN(CC)C(=O)c1ccc(CNc2ncc(C#N)cc2Cl)cc1	2.172
CC(C)=CCS(=O)(=O)Cc1ccn(-c2cccc(F)c2)n1	-8.164
CSc1ccccc1CN1C[C@H]2C(=O)N(CC3CC3)C[C@@]2(C(=O)O)C1	6.148
CC(=O)N(C)CC(=O)NC(CC(C)C)c1cccs1 (stereo unspecified)	5.598
Cc1cccc(CN2C(=O)CC[C@@H]3[C@H]2CCN3Cc2nccn2C)n1.O=C(O)C(F)(F)F.O=C(O)C(F)(F)F.O=C(O)C(F)(F)F	16.26
Cc1cc(C2CCCN2C(=O)CN2C(=O)OC(C)(C)C2=O)on1 (stereo unspecified)	91.01
Cc1nc(C)n(C2CCCN(C(=O)COCc3ccccc3)C2)n1 (stereo unspecified)	-1.544
Cc1nc(CO[C@H]2CN(C(=O)c3ccc[nH]3)[C@@H]3COC[C@H]23)cs1.O=C(O)C(F)(F)F	-0.1564
O=C(CC1CCCC1)N1CCOC(c2nc(-c3ncccn3)no2)C1 (stereo unspecified)	86.32
COc1c(CNCc2ccc(Cn3cccn3)cc2)c(C)nn1C	-21.67
CCC(C)(NCC(=O)OC)c1nc(C)cs1 (stereo unspecified)	4.251
CN(C)S(=O)(=O)c1csc(C(=O)N2CCC(C(N)=O)CC2)c1	3.976
CCn1nc(C)c(CNC(=O)NCC(C)(O)c2ccc(C)o2)c1C (stereo unspecified)	57.07
Cc1nnsc1CN1CC[C@@](O)(C2CCC2)[C@H](C)C1	-20.69
CN(CC1(O)CCCCC1)C1CCCN(Cc2noc(C3CC3)n2)C1 (stereo unspecified)	0.01553
COCC1CC2(CCN(Cc3ccc(OC)cc3)CC2)CN1C(C)C.O=C(O)C(F)(F)F.O=C(O)C(F)(F)F (stereo unspecified)	-13.29
CCSc1ccc(C(=O)N2CCCCC2C(=O)N2CCCC2)cn1 (stereo unspecified)	151.8
Cc1c(NCC(C)(C)C)cccc1C(=O)N(C)Cc1ncnn1C	4.357
C=Cc1ccc(CN2CCCC3(CNC(=O)c4ccccc4O3)C2)cc1 (stereo unspecified)	88.72
COCCOc1ccc(F)cc1NCc1nc2ccccc2n1C	110.1
CC1COc2ccccc2N1C(=O)c1ccc(=O)n(C)c1 (stereo unspecified)	-18.38

Compound	Percent Effect [%]
CCN(CC)c1ccc(NS(=O)(=O)c2cnn(CC)c2)cn1	-19.91
Cc1ccc(-c2nc(CN3CCc4c(ncn4C)C3)cs2)o1	0.8085
Cc1cc(C(=O)N2C[C@@H](CN(C)CCN(C)C)[C@@H](CO)C2)nc(C)n1	-17.75
Cc1ccccc1[C@@H]1CN(CCOCCO)C[C@H]1C(=O)O	-28.11
Cc1ccc(CN2CCCC(c3nnc(CN4CCCC4)n3C)C2)s1 (stereo unspecified)	10.41
COc1ccc(Oc2ncccc2F)cc1CN1CCCC1	-25.38
COC(=O)C1CCCCN1C(=O)c1ccccc1F (stereo unspecified)	1.901
Cc1nc2oc(C(=O)N3CCOCC3)c(N)c2c2c1CCCC2	117.9
c1ccc(NCc2cn3c(n2)CN(Cc2ccoc2)CC3)nc1	6.648
CNC(=O)C(C)NC(=O)c1cc(COc2ccc(OC)cc2Cl)[nH]n1 (stereo unspecified)	-6.822
Cc1cccc(CN2C[C@@H]3CN(C(=O)c4cnccn4)C[C@@H]3C2=O)c1	-5.846
CC(=O)N1N=C(c2ccco2)OC1C(=O)N(CC(C)C)CC(C)C (stereo unspecified)	91.49
Cc1ccc(C(=O)NC2CCN(C(C)C)C2)c(=O)[nH]1 (stereo unspecified)	89.09
O=C1CCC(=O)N1CCN1CCC(=Cc2ccccc2)CC1	-0.4568
O=C(NC1CCC(C(=O)N2CCSCC2)CC1)N1CCC1 (stereo unspecified)	3.195
Cc1cc(-c2cnc(NCc3ccc4c(c3)OCO4)nc2C(C)C)on1	111.2
Cc1ccc(-c2nnc(CN3CCOC(Cn4cccn4)C3)o2)cc1 (stereo unspecified)	-8.169
N#Cc1ccc(OCCCN2CCOC(Cn3cncn3)C2)cc1 (stereo unspecified)	94.1
COC(=O)C(CNC(=O)Nc1nncs1)Cc1ccc(O)cc1 (stereo unspecified)	-7.051
CC(NCc1ccc(F)cc1)c1ccc(OCC(=O)NC2CC2)cc1 (stereo unspecified)	13.29
O=C(c1c[nH]c2ncccc12)N(Cc1ccco1)C1CCCC1	4.323
CCn1cc(CN2CCCN(C(=O)CCc3ccncc3)CC2)cn1	-3.575
